Several values for one entry are separate records, joined by “and”; a condition that tells them apart may be missing. Equal values may be shown once. Results filed as inconclusive are left out. Some structures have more than one record in an assay (separate samples or runs), and their calls can disagree. Activity calls are given as the source filed them. Unless noted, the call rests on the fitted dose curve; in most records, active means well fitted curve in the direction sought with a large enough effect in the repeat runs; inconclusive means weak or mixed curves; inactive means no such curve, though single readings can be large; an effect the other way counts as inactive or inconclusive.
Columns and labels:
[1] = qHTS assay to identify small molecule agonists of the estrogen receptor alpha (ER-alpha) signaling pathway in the presence of an antagonist - cell viability counter screen (AID 1259386);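 further: series mostly up to about 92 µM; cells exposed to compounds for 22 h at 37 °C before the viability read; nearly all actives have a fitted effect of over 30% in size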
How it was run: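 Cells are starved of estrogens for 5 days in charcoal-stripped serum, seeded for 24hr and co-treated with ICI-182,780 (10.0nM final) and test compounds. After 22hr at 37C, viability is read as CellTiter-Fluor fluorescence.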

[2] = molecular target: Progesterone receptor (Homo sapiens) (UniProt P06401); assay: qHTS assay to identify small molecule agonists of the progesterone receptor (PR) signaling pathway (AID 1346784; calls by dose curve; further: nearly all actives have a fitted effect of over 30% in size)
Progesterone receptor (Homo sapiens), sequence (P06401 whole entry, looked up): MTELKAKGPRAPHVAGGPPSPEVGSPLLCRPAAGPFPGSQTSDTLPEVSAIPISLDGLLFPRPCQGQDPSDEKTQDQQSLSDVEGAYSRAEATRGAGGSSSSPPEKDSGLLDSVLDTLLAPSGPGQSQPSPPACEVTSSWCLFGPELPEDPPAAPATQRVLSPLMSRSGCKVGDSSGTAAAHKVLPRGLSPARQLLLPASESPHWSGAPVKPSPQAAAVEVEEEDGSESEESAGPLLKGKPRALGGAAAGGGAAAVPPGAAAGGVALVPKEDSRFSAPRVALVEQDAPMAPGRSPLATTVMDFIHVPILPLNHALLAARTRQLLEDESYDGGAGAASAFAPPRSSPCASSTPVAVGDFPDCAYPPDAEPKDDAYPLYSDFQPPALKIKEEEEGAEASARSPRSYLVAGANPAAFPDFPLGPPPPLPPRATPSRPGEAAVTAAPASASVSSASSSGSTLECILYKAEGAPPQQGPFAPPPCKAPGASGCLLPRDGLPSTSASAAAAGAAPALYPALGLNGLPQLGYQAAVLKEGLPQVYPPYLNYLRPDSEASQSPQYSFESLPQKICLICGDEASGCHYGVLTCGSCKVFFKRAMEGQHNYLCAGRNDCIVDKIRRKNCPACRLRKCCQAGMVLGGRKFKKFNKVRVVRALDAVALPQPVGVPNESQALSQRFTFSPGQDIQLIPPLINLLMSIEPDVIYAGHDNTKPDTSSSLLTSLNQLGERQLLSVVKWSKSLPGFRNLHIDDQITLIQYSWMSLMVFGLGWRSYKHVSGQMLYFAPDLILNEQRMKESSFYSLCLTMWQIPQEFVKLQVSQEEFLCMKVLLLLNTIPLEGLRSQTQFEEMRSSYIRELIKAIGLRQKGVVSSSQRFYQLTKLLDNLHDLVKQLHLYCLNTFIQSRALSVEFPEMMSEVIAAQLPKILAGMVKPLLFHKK
How it was run: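 PR-UAS-bla HEK 293T cells carrying a UAS-driven beta-lactamase reporter were seeded in medium with 2% charcoal-stripped FBS, preincubated 6 hr at 37C, then exposed to compounds in DMSO for 16 hr; agonism was read by LiveBLAzer B/G FRET fluorescence.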

[3] = qHTS assay to identify small molecule antagonists of the progesterone receptor (PR) signaling pathway - cell viability counter screen (AID 1346798); further: series mostly up to about 92 µM; nearly all actives have a fitted effect of over 50% in size
How it was run: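 PR-UAS-bla HEK293T cells in medium with 2% charcoal-stripped FBS were treated with compounds plus R5020 for 16 hr at 37C. Cell viability was then read by CellTiter-Glo luminescence after 30 min at room temperature in the same wells.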

[4] = qHTS assay to identify small molecule agonists of the progesterone receptor (PR) signaling pathway - cell viability counter screen (AID 1346799; calls by dose curve; further: nearly all actives have a fitted effect of over 45% in size)
How it was run: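 PR-UAS-bla HEK293T cells, 3,000 per well in medium with 2% charcoal-stripped FBS, were preincubated 6 hr at 37C, then exposed to compounds for 16 hr; viability was read as CellTiter-Glo luminescence after 30 min at room temperature.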

[5] = qHTS assay to identify small molecule antagonists of the TGF-beta/Smad signaling pathway - cell viability counter screen (AID 1346824); further: nearly all actives have a fitted effect of over 50% in size
How it was run: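 SBE-bla HEK 293T cells, incubated overnight, then compound plus 0.25 ng/mL TGF-beta1 (stock added) for 5 hr at 37 C. Viability was read in the same wells by CellTiter-Glo luminescence after 30 min at room temperature.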

[6] = qHTS assay to identify small molecule agonists of the TGF-beta/Smad signaling pathway - cell viability counter screen (AID 1346829); further: top concentration of the series differs between compounds; nearly all actives have a fitted effect of over 45% in size
How it was run: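 SBE-bla HEK 293T cells plated overnight, compound exposure 5 hr at 37 C. Viability read in the same wells by CellTiter-Glo luminescence after 30 min at room temperature, following the beta-lactamase read.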

[7] = qHTS assay to identify small molecule agonists of the TGF-beta/Smad signaling pathway (AID 1346859; active means well fitted activation curve with a large enough effect in the signal ratio in the repeat runs, not every such curve was filed as active; the % refers to the signal ratio; further: series mostly up to about 77 µM)
How it was run: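 HEK 293T cells stably carrying a beta-lactamase reporter driven by the Smad binding element were seeded overnight, exposed to DMSO-dissolved compounds for 5 hr at 37 C, 5% CO2, then loaded with FRET substrate for 2 hr at room temperature.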

[8] = molecular target: Thyrotropin-releasing hormone receptor (Homo sapiens) (UniProt P34981); assay: qHTS assay to identify small molecule antagonists of the thyrotropin-releasing hormone receptor (TRHR) signaling pathway (AID 1346877; active means well fitted inhibition curve with a large enough effect in the repeat runs, not every such curve was filed as active; further: series mostly up to about 51 µM)
Thyrotropin-releasing hormone receptor (Homo sapiens), sequence (P34981 whole entry, looked up): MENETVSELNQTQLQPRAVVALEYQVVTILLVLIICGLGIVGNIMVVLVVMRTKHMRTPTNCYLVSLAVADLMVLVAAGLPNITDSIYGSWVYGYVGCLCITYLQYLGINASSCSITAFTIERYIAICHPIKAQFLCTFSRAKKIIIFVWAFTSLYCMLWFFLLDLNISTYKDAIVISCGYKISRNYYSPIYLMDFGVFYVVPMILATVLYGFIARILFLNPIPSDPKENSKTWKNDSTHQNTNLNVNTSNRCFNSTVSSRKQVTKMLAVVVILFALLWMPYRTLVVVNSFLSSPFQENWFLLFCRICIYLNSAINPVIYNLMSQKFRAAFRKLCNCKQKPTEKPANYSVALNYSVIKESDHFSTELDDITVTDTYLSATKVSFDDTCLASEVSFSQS
How it was run: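 Cells (TRHR-HEK293) are plated and kept 18 h at 37 °C/5% CO2. A calcium-sensitive dye is added for 2 h, compound follows for 5 min at room temperature, and TRH is then given at 1 nM final.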

[9] = Human pregnane X receptor (PXR) small molecule agonists, qHTS cell viability counter screen (AID 1346977); further: nearly all actives have a fitted effect of over 50% in size; further: potency means the concentration at half of the fitted maximal effect
How it was run: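 PXR-Luc HepG2 cells in medium with 5% charcoal-stripped FBS were pre-incubated 5hr, then exposed to compounds for 24hr at 37C. Viability was read in the same wells by CellTiter-Fluor fluorescence, reagent added after 23hr with a 1hr incubation.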

[10] = Caspase-3/7 induction in CHO-K1 cells by small molecules, qHTS cell viability counter screen (AID 1346979); further: nearly all actives have a fitted effect of over 35% in size; further: potency means the concentration at half of the fitted maximal effect
How it was run: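 Wild-type CHO-K1 cells were seeded at 1,500 per well, rested 5hr at 37 C, then exposed to compounds in DMSO. After 16hr, CellTiter-Fluor reagent was added and fluorescence read 1hr later as the viability measure.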

[11] = Caspase-3/7 induction in CHO-K1 cells by small molecules, qHTS assay (AID 1346980); further: nearly all actives have a fitted effect of over 15% in size
How it was run: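 Wild-type CHO-K1 cells exposed to compounds for 17hr at 37 C, 5% CO2. Caspase-3/7 activity then measured by Caspase-Glo 3/7 luminescence after 30min at room temperature.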

[12] = Caspase-3/7 induction in HepG2 cells by small molecules, qHTS cell viability counter screen (AID 1346981); further: nearly all actives have a fitted effect of over 30% in size; further: potency means the concentration at half of the fitted maximal effect
How it was run: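 Steps: seed 2,000 HepG2 cells per well; incubate 5 hr at 37 C; pin-add compounds in DMSO; incubate 16 hr; add CellTiter-Fluor; after 1 hr at 37 C and 5% CO2, read fluorescence.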

[13] = molecular target: Nuclear receptor subfamily 1 group I member 2 (Homo sapiens) (UniProt O75469); assay: Human pregnane X receptor (PXR) small molecule agonists, qHTS assay (AID 1346982); further: nearly all actives have a fitted effect of over 35% in size; further: potency means the concentration at half of the fitted maximal effect
Nuclear receptor subfamily 1 group I member 2 (Homo sapiens), sequence (O75469 whole entry, looked up): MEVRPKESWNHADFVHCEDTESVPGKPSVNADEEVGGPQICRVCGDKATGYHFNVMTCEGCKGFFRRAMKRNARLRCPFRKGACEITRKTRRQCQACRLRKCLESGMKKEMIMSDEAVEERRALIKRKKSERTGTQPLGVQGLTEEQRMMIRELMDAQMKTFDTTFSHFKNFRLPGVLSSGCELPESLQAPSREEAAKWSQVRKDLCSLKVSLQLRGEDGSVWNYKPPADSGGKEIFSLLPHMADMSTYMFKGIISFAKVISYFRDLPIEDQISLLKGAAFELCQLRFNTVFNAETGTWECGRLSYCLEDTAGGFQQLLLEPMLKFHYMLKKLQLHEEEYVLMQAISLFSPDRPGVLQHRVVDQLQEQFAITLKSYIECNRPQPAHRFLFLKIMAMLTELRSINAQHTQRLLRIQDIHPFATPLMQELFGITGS
How it was run: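 Agonist mode qHTS: PXR-Luc HepG2 cells plated 5 hr before DMSO-dissolved compounds were pinned in, cultured 24 hr at 37 C, 5% CO2; ONE-Glo luminescence readout.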

[14] = molecular target: Cytochrome P450 2D6 (Homo sapiens) (UniProt P10635); assay: Cytochrome P450 Family 2 Subfamily D Member 6 (CYP2D6) small molecule antagonists: luciferase reporter qHTS assay (AID 1671196); further: series mostly up to about 120 µM; nearly all actives have a fitted effect of over 50% in size
Cytochrome P450 2D6 (Homo sapiens), sequence (P10635 whole entry, looked up): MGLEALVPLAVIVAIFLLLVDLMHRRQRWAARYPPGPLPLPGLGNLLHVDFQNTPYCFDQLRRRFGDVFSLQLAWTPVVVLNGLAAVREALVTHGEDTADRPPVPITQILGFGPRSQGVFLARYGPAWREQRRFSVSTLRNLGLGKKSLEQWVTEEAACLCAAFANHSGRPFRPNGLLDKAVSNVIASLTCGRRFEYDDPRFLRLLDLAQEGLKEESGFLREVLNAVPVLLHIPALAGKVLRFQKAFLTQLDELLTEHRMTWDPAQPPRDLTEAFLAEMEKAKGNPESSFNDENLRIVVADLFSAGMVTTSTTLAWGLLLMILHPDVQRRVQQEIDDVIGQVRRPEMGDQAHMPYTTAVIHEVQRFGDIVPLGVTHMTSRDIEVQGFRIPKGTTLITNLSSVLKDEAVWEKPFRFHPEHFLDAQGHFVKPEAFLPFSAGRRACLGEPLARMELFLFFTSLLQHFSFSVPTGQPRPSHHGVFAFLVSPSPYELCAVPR
How it was run: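 P450-Glo format: CYP2D6 converts a proluciferin substrate to luciferin in an NADPH-driven reaction lasting 1 h at room temperature. Light output, proportional to CYP2D6 activity, reflects interference by test chemicals.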

[15] = molecular target: Nuclear receptor subfamily 1 group I member 2 (Rattus norvegicus) (UniProt Q9R1A7); assay: Rat pregnane X receptor (rPXR) activation by small molecules, qHTS assay (AID 1346983); conditions: rPXR luciferase reporter cells, One-Glo luminescence, 24 h; max activation: stronger effect = higher value; further: nearly all actives have a fitted effect of over 20% in size; further: potency means the concentration at half of the fitted maximal effect
Nuclear receptor subfamily 1 group I member 2 (Rattus norvegicus), sequence (Q9R1A7 whole entry, looked up): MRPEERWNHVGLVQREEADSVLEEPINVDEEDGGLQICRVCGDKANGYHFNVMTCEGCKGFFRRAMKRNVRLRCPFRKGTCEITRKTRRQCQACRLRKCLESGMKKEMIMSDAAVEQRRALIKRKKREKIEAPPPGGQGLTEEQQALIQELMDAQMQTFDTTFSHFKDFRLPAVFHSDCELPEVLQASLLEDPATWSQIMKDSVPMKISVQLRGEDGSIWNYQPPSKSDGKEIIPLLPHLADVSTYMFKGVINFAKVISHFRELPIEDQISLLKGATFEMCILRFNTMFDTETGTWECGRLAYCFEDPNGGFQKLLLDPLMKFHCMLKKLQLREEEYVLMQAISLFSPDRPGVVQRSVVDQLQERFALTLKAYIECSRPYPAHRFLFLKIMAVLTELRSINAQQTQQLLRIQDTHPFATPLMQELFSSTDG
How it was run: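 Cell-based rPXR activation assay: rPXR cells, 2,000 per well, rested 5hr at 37 C, then exposed to compounds in DMSO for 24 hr at 37 C. Luciferase activity read by One-Glo luminescence after 30 min at room temperature.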

[16] = molecular target: Nuclear receptor subfamily 1 group I member 2 (Homo sapiens) (UniProt O75469); assay: CYP3A4 induction through human pregnane X receptor (PXR) by small molecules, qHTS assay (AID 1346984); further: nearly all actives have a fitted effect of over 40% in size
How it was run: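 Steps: seed DPX-2 cells, 5 hr at 37C; pin-transfer compounds; 24 hr at 37C; add Luciferin-IPA (3uM final), 3 hr at 37C; add One-Glo, 30 min RT; read luminescence.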

[17] = molecular target: Nuclear receptor subfamily 1 group I member 2 (Homo sapiens) (UniProt O75469); assay: Human pregnane X receptor (PXR) activation by small molecules, qHTS assay (AID 1346985); further: nearly all actives have a fitted effect of over 40% in size; further: potency means the concentration at half of the fitted maximal effect
How it was run: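 DPX-2 cells (HepG2 co-transfected with a PXR response element and a CYP3A4-promoter luciferase construct) were seeded at 2,000 per well, rested 5 hr at 37C, then exposed to DMSO-dissolved compounds for 24 hr. Activation was read as luciferase luminescence.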

[18] = molecular target: Thyrotropin-releasing hormone receptor (Homo sapiens) (UniProt P34981); assay: qHTS assay to identify small molecule agonists of the thyrotropin-releasing hormone receptor (TRHR) signaling pathway (AID 1346891; calls by dose curve; further: series mostly up to about 58 µM)
How it was run: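 TRHR-expressing HEK293 cells were plated 18 h at 37 °C/5% CO2, loaded with calcium dye 2 h at 37 °C, then given compound in DMSO; fluorescence was read kinetically for 3 min at 1 s intervals.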

[19] = Caspase-3/7 induction in HepG2 cells by small molecules, qHTS assay (AID 1346978); further: nearly all actives have a fitted effect of over 15% in size; further: potency means the concentration at half of the fitted maximal effect
How it was run: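 Wild-type HepG2 cells, 2,000/well, settled 5 hr at 37 C and 5% CO2, then compound-treated for 17 hr; caspase-3/7 activity read by luminescent Caspase-Glo 3/7 after 30 min at room temperature.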

[20] = molecular target: Progesterone receptor (Homo sapiens) (UniProt P06401); assay: qHTS assay to identify small molecule antagonists of the progesterone receptor (PR) signaling pathway (AID 1346795; active means well fitted inhibition curve with a large enough effect in the signal ratio in the repeat runs, not every such curve was filed as active; the % refers to the signal ratio)
How it was run: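 PR-UAS-bla HEK293T cells carrying a UAS-driven beta-lactamase reporter were plated in medium with 2% charcoal-stripped FBS and rested 6 hr at 37C. Compounds were added with 1 nM R5020 (final) for 16 hr, then FRET substrate loaded 2 hr at room temperature.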
On the % scale 0 is the no-effect control and ±100 the full control effect.

c1ccc2c(c1)ccc1cc3c(ccc4ccccc43)cc12
inactive: Potency [1] | Potency [2] | Potency [3] | Potency [4] | Potency [5] | Potency [6] | outcome [7] | Potency [8] | Potency [9] | Potency [10] | Potency [11] | Potency [12] | Potency [14]
active: Potency [13] 3.03 µM and 1.71 µM

NC[C@H](O)c1ccc(O)c(O)c1
inactive: Potency [1] | Potency [2] | Potency [3] | Potency [5] | Potency [6] | outcome [7] | Potency [10] | Potency [11] | Potency [12] | Potency [13] | max activation [15] -0.838% | Potency [16] | Potency [17] | Potency [14]

Cc1ccc(C)c(O)c1
inactive: Potency [1] | Potency [2] | Potency [3] | Potency [5] | Potency [6] | outcome [7] | Potency [18] | Potency [9] | Potency [19] | Potency [10] | Potency [11] | Potency [12] | Potency [13] | Potency [14]

OC[C@@H](O)[C@@H](O[C@@H]1O[C@H](CO)[C@H](O)[C@H](O)[C@H]1O)[C@H](O)[C@@H](O)CO
inactive: Potency [1] | Potency [3] | Potency [4] | Potency [5] | Potency [6] | outcome [7] | Potency [9] | Potency [10] | Potency [11] | Potency [12] | Potency [13] | max activation [15] -8.22% | Potency [16] | Potency [17] | Potency [14]

CC(C)(Oc1ccc(Cl)cc1)C(=O)O
inactive: Potency [1] | Potency [2] | Potency [3] | Potency [4] | Potency [5] | Potency [6] | outcome [7] | Potency [10] | Potency [11] | Potency [13]

CN(C)C
inactive: Potency [1] | Potency [2] | Potency [3] | Potency [5] | Potency [6] | outcome [7] | Potency [9] | Potency [19] | Potency [10] | Potency [11] | Potency [12] | Potency [13]

FC(F)(F)C(Cl)Br (stereo not given)
inactive: Potency [1] | Potency [2] | Potency [3] | Potency [4] | Potency [5] | Potency [6] | outcome [7] | Potency [10] | Potency [11] | Potency [12] | Potency [13] | max activation [15] -0.375% | Potency [16] | Potency [17] | Potency [14]

CC1(C)O[C@@H]2C[C@H]3[C@@H]4C[C@H](F)C5=CC(=O)C=C[C@]5(C)[C@@]4(F)[C@@H](O)C[C@]3(C)[C@]2(C(=O)CO)O1
inactive: Potency [1] | Potency [20] | Potency [3] | Potency [5] | Potency [6] | outcome [7] | Potency [8] | Potency [18] | Potency [9] | Potency [19] | Potency [10] | Potency [11] | Potency [14]
active: Potency [13] 24.3 µM and 8.41 µM | Potency [15] 11.2 µM | Potency [17] 15.8 µM

O=C(CCCN1CCC(O)(c2ccc(Cl)cc2)CC1)c1ccc(F)cc1
active: Potency [9] 27.3 µM and 23.7 µM
inactive: Potency [1] | Potency [3] | Potency [5] | Potency [6] | outcome [7] | Potency [11]
61.1 µM (active) and inactive: Potency [10]
54.5 µM (active) and inactive: Potency [19]
48.6 µM (active) and inactive: Potency [12]
